Screening data from PubChem.
Compounds with a hit are over-represented: about 4.3% of the library has one in this group of screens.
uPA generation: qHTS for Inhibitors of Cell Surface uPA Generation; cell surface uPA generation assay, qHTS; Potency, µM (titrated, usually from 38.3 µM), for the others: at the highest dose activity change, negative = inhibition, usual class: inhibitors; 330,000 compounds, 0.31% hits; AID 540303, 2011; active = well fitted inhibition curve with a large enough effect; inconclusive = small, poorly fitted or top-dose-only effect; inactive = no such curve, though single readings can be large or run the other way; tested in mouse RAW 264.7 cells; also: potency is read from the fitted curve at half-maximal effect; % is scaled to controls: 0 for no effect and ±100 for the full control effect; nearly all actives have a fitted effect of over 55% in size
SW480 rereplic: A quantitative high throughput screen for small molecules that induce DNA re-replication in SW480 colon adenocarcinoma cells. SW480 DNA re-replication, Hoechst DNA content imaging, 48 h. Potency, µM (doses to about 46.1 µM), for the others: at the top dose re-replication activation, actives largely listed as activators. 340,000 compounds, 1.8% hits. AID 624297, 2012; also: potency is read from the fitted curve at half-maximal effect; % of control where 0% means no effect; nearly all actives have a fitted effect of over 55% in size
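SW480 cells exposed to compounds for 48 hr at 37 C, 5% CO2, then Hoechst-stained 40 min. Nuclear DNA content imaged by fluorescence scanning (405 nm excitation, 500-530 nm emission); re-replication scored as increased high-intensity nuclei.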
Giardia killer: Small Molecules that selectively kill Giardia lamblia: qHTS; Giardia lamblia trophozoite viability; activity change, % at 7.66 µM, hits read low; 340,000 compounds, 0.15% hits; in the data active = activity change below about -80%; inconclusive = between about -30% and that limit;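 also: parasites exposed to compound for two days anaerobically before the ATP read; % is scaled to controls: 0 for no effect and ±100 for the full control effect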
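ATP-content bioluminescence gauges trophozoite survival. Cells (100/well) receive compound and incubate anaerobically for 48 hrs at 37 deg C; detection reagent follows for 15-30 min at room temperature.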
MCF10A rerep: A quantitative high throughput screen for small molecules that induce DNA re-replication in MCF 10a normal breast cells | 350,000 compounds, 2.9% hits | MCF 10A DNA re-replication, Hoechst nuclear intensity, 48 h | Potency, µM (highest dose often 46.1 µM), inactives show top-dose activity, positive = re-replication, actives largely listed as activators; also: potency is read from the fitted curve at half-maximal effect; % of control where 0% means no effect; nearly all actives have a fitted effect of over 50% in size
* = called active by the depositor; ? = inconclusive; . = not tested or not shown. Unless noted, calls follow the shape of the dose curve; as a rule, active = well fitted activation curve with a large enough effect; inconclusive = small, poorly fitted or top-dose-only effect; inactive = no such curve, though single readings can be large or run the other way.

SMILES | uPA generation | SW480 rereplic | Giardia killer | MCF10A rerep
FC(F)(F)c1nnc(-c2ccccc2)nc1Oc1ccc(Cl)cc1Cl | -3% | -4% | -9 | 3.3µM*
COc1ccc(NC(=O)N(C)C[C@@H]2Oc3ccc(NC(=O)NC(C)C)cc3CC(=O)N([C@H](C)CO)C[C@@H]2C)cc1 | -9% | -3% | 5 | -5%
Cc1ccc(NC(=S)NCCc2c[nH]c3ccccc23)cc1 | -3% | -3% | 6 | 4%
O=S(=O)(c1ccc(Cl)cc1)N1c2ccccc2Oc2nc3ccccc3nc21 | -4% | 18% | -20 | 15µM*
C=C1CCN(C(CC(C)C)C(=O)NCc2ccc(Cl)c(Cl)c2)S(=O)(=O)c2ccccc21 (configuration not stated) | . | . | 2 | .
COC(=O)[C@H](Cc1c[nH]c2ccccc12)NC(=O)NCc1ccccc1 | 6% | 25% | 21 | 5%
CCOc1cc(C(=O)NCc2ccc(C)cc2)ccc1OCC(=O)N1CCOCC1 | 0% | 5% | 13 | -6%
COc1ccc(NC(=O)CN(C)C(=O)c2ccc(C)c(S(=O)(=O)N3CCCCC3)c2)cc1 | 8% | -11% | -16 | -4%
O=C(O)c1ccc(OCc2cn3ccccc3n2)cc1 | 3% | 7% | -17 | 18%
O=S(=O)(NCc1ccncc1)c1ccc(S(=O)(=O)NCC2CCCO2)cc1 (configuration not stated) | -6% | 19% | -5 | 6.5µM*
Cc1ccc(N(C(=O)CCl)C(C(=O)NC2CCCCC2)c2cccnc2)cc1C (configuration not stated) | -9% | ? | 11 | 7.3µM*
Cc1ccc(NC(=O)Nc2ccccc2)cc1[N+](=O)[O-] | 2% | -5% | 10 | -1%
CCOc1ccc(C2C(C(=O)OC)=CN(C(C)c3ccccc3)C=C2C(=O)OC)cc1 (configuration not stated) | -4% | ? | -28 | 16µM*
Cn1nc(-c2ccccc2)c(CO)c1Oc1ccc(F)cc1 | -3% | -1% | -1 | 21µM*
C(=N\Nc1ccc2ccccc2n1)/c1ccc2c(c1)OCCO2 | 2.2µM* | ? | -28 | 23µM*
COc1cc(/C=C/C(C)=NNc2ccccc2)ccc1O | -10% | ? | 9 | 16µM*
Cn1ccnc1C(O)c1ccccc1 (configuration not stated) | -2% | 1% | -19 | 0%
COCCNC(=O)CSC1=N/C(=C/c2ccc(Cl)c(Cl)c2)C(=O)N1c1ccccc1F | -6% | ? | -23 | 9.2µM*
CCC(c1ccc(O)c(O)c1)C(CC)c1ccc(O)c(O)c1 (configuration not stated) | 1% | 10µM* | -2 | -13%
COc1ccc(-c2nnc(SCC(=O)Nc3ccc(Cl)cc3)n2C)cc1 | 0% | 15µM* | -4 | 3.3µM*
N=c1c(C(=O)NCc2ccc(F)cc2)cc2c(=O)n3ccccc3nc2n1Cc1ccco1 | -9% | ? | 4 | 6.5µM*
COc1cc(C(=O)NC2CCN(C)CC2)ccc1Nc1ncc2c(n1)N(Cc1ccccc1)CCC(=O)N2C | ? | ? | -3 | 23µM*
Cc1noc(C)c1S(=O)(=O)Nc1ccc2c(c1)C(=O)N([C@H](C)CO)C[C@H](C)[C@@H](CN(C)C(=O)NC1CCCCC1)O2 | 8% | -3% | -3 | -24%
CSc1nnc2c(n1)OC(c1ccccn1)N(C(C)=O)c1ccccc1-2 (configuration not stated) | 0% | -17% | -3 | ?
COc1ccc2sc(-c3ccccc3OC)c(-c3ccc(OC)c(F)c3)c2c1 | -4% | -3% | -12 | 42%
SMILES | uPA generation | SW480 rereplic | Giardia killer | MCF10A rerep
COc1cc(N=c2c([N+](=O)[O-])nn(-c3ccc4c(c3)OCCO4)n2O)cc(OC)c1 | -13% | ? | ? | 21µM*
O=C(Nc1nc(-c2cc(F)ccc2F)cs1)c1ccccn1 | 3% | ? | -2 | -14%
O=C(OC(C(=O)Nc1ccc(Cl)cc1C(F)(F)F)c1ccccc1)c1c(Cl)cccc1Cl (configuration not stated) | -5% | 3% | -21 | 5.8µM*
COc1ccc(/C=C(/NC(=O)c2ccccc2)c2nc3ccc(Cl)cc3[nH]2)cc1OC | -13% | -1% | -12 | ?
CCCCN1CC(O)C(O)C(O)C1CO (configuration not stated) | . | 2% | . | -1%
c1cc2c3c(cccc3c1)-c1cnccc1-2 | -3% | -3% | -7 | 1%
COc1ccc(NC(=O)Nc2ccc3c(c2)C(=O)N([C@@H](C)CO)C[C@@H](C)[C@@H](CN(C)S(=O)(=O)c2cn(C)cn2)O3)cc1 | 10% | 1% | -16 | ?
CN(C(=O)COC(=O)c1ccc(Cl)nc1)C1CCS(=O)(=O)C1 (configuration not stated) | -3% | 3% | 2 | -1%
CCOC(=O)CC(=O)CSc1nc2ccc(C)cc2cc1C#N | -18% | -1% | -5 | 23µM*
Cc1sc(NC(=O)/C=C/C(=O)O)c(C(N)=O)c1-c1ccc(C(C)(C)C)cc1 | -6% | ? | -10 | 21µM*
O=c1c2ccccc2ncn1Cc1nc2ccccc2s1 | -1% | -2% | -5 | 21%
Cc1ccc(NC(=O)Nc2nnc(-c3ccncc3)s2)cc1C | -2% | 3% | 3 | 16µM*
CCn1nc(C(=O)Nc2nc(-c3ccccn3)cs2)c2ccccc2c1=O | 4% | -1% | 28 | 10%
O=C1CC(c2ccccc2)CC2=C1C=Nc1ccccc1N2 (configuration not stated) | -17% | 15µM* | -2 | 18µM*
CC(Sc1nnc(-c2cccnc2)o1)C(=O)NC1CCCCC1 (configuration not stated) | 0% | -23% | -27 | -4%
Cc1ccc(C)c(NC(=O)c2cc3ccccn3n2)c1 | -25% | -12% | -20 | 0%
O=C(Cc1csc(Nc2nc(=S)[nH]c3ccccc23)n1)NCCCN1CCN(c2ccccc2F)CC1 | -2% | 18µM* | ? | 7.3µM*
COc1ccc(/C=C2\NC(=O)C(C=NCc3ccccc3)=C2O)cc1 | -1% | -3% | -7 | 3%
CCOc1ccc(NC(=O)c2cnccn2)cc1 | -18% | -1% | ? | -2%
Cc1ccc(C)c(NC(=O)NNC(=O)c2cc3ccccc3cc2O)c1 | 0% | -25% | 13 | 15µM*
CCOC(=O)CCS(=O)(=O)c1nc(-c2ccccc2)cc(C(F)(F)F)n1 | 0% | 27% | -5 | ?
CCCOc1cccc(-c2nnc(NC(=O)c3ccco3)s2)c1 | ? | 8% | ? | 8.2µM*
Clc1ccc(-n2nnnc2-c2cnc(-c3ccncc3)nc2-c2cccs2)cc1 | 0% | ? | -9 | ?
CC(=O)Nc1sc(C)c(C)c1C(=O)OCC(=O)Nc1cccc(C)c1 | 5% | ? | -2 | 8.2µM*
Cc1n[nH]c(C)c1CCc1nc2c3ccccc3nc(SCC(N)=O)n2n1 | -2% | -6% | 0 | 20%
